Data on 7 compounds can be found in PubChem BioAssay (NCI).

Experiment in all cases: NCI-60 one-dose screen, 48 h (100 = growth as untreated, 0 = no growth, -100 = all killed)
The subject of one test is NCI-H226 lung. To be noted: 10 µM.
In a further test the test system is NCI-H322M lung. As to conditions: 10 µM.
The subject of a further test is HOP-62 NSCLC. To be noted: 10 µM.
The next test relates to NCI-H460 lung. To be noted: 10 µM.
A further test has as its system NCI-H522 lung. As to conditions: 10 µM.
The test system of another test is COLO 205 colon. To be noted: 10 µM.
Another test concerns DU-145 prostate. As to conditions: 10 µM.
The test system of the next test is SF-268 CNS. As to conditions: 10 µM.
The next test relates to SF-295 CNS. As to conditions: 10 µM.
In another test the test system is SF-539 CNS. As to conditions: 10 µM.
For a further test, the system named is UACC-257 melanoma. As to conditions: 10 µM.
In another test the test system is M14 melanoma. To be noted: 10 µM.
In another test the test system is HCT-15 colon. To be noted: 10 µM.
For a further test, the system named is HT29 colon. To be noted: 10 µM.
Another test deals with SNB-19 CNS. To be noted: 10 µM.
For a further test, the system named is U251 CNS. To be noted: 10 µM.
For the next test, the system named is SK-MEL-5 melanoma. To be noted: 10 µM.
Another test deals with UACC-62 melanoma. As to conditions: 10 µM.
A further test deals with SK-MEL-2 melanoma. To be noted: 10 µM.
In the next test the test system is HL-60(TB) leukemia. As to conditions: 10 µM unless noted.

Compounds without any hit were thinned out: in the full panel of roughly 83,000, 20% have a hit.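 Assay: single dose, 48 h. Readout: percent growth (0 = no net growth; negative = cell death). Active: <10.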 A number with no mark means an inactive call. Active and inactive are the calls of the source.

In the case of `CC(C)N=C([Se])NC(=O)c1cccs1`, the growth in the test on NCI-H226 lung was 64.6%; in the test with NCI-H322M lung it was -2.73% (active); in the test on HOP-62 NSCLC it was -2.97% (active); in the test on NCI-H460 lung, 0.572% (active); in the test with NCI-H522 lung, 41.1%; in the test with COLO 205 colon, 84.7%. Besides, the growth was -14.3% (active) with DU-145 prostate; 59.4% in the test on SF-268 CNS; -14% (active) with SF-295 CNS; -63.3% (active) in the test with SF-539 CNS; 39.3% in the test with UACC-257 melanoma; 8.28% (active) in the test with M14 melanoma. Further, the growth in the test with HCT-15 colon was 34.9%; with HT29 colon it was 27.9%; in the test on SNB-19 CNS, 4.61% (active); in the test on U251 CNS, 12.2%; with SK-MEL-5 melanoma, -59.7% (active); in the test on UACC-62 melanoma, 27.5%. Further, the growth with SK-MEL-2 melanoma is -57.7% (active); with HL-60(TB) leukemia it was 56%.

Regarding `C[C@H]1[C@H](OC(=O)CCC(=O)Nc2cnccn2)O[C@@H]2OC3(C)CC[C@H]4[C@H](C)CC[C@@H]1[C@@]24OO3`, the growth in the test on NCI-H226 lung was 74.8%; in the test on NCI-H322M lung it was 77.4%; with HOP-62 NSCLC, 53.6%; in the test on NCI-H460 lung, 29.6%; in the test on NCI-H522 lung, -13.6% (active); with COLO 205 colon, 11.9%. The growth with DU-145 prostate was 77.7%; in the test with SF-268 CNS, 56.3%; with SF-295 CNS, 41.7%; in the test with SF-539 CNS it was 33.2%; in the test with UACC-257 melanoma it was 56.1%; with M14 melanoma, 35.9%. Besides, the growth is 12% in the test with HCT-15 colon; 27.3% with HT29 colon; 56.3% with SNB-19 CNS; 42.6% in the test on U251 CNS; 26.9% with SK-MEL-5 melanoma; 26.3% in the test on UACC-62 melanoma. Further, the growth with SK-MEL-2 melanoma is 31.2%.

`COc1cc2cc(C(=O)N3C[C@@H](CCl)c4c3cc(OC(=O)N3CCN(C(=O)CCC(=O)N5CCN(C)CC5)[C@@H]5CSSC[C@@H]53)c3ccccc43)[nH]c2c(OC)c1OC`: the growth is -11.6% (active) with NCI-H226 lung; -7.14% (active) with NCI-H322M lung; -55.3% (active) in the test on HOP-62 NSCLC; -67.7% (active) in the test on NCI-H460 lung; -82.7% (active) with NCI-H522 lung; -65.6% (active) with COLO 205 colon. For the same compound, the growth is -4.3% (active) with DU-145 prostate; -28.4% (active) with SF-268 CNS; -88.5% (active) with SF-295 CNS; -91.8% (active) in the test with SF-539 CNS; -71.7% (active) in the test on UACC-257 melanoma; -81.7% (active) in the test with M14 melanoma. Moreover, the growth in the test on HCT-15 colon was -87.4% (active); with HT29 colon, -84.3% (active); in the test with SNB-19 CNS, -50.2% (active); with U251 CNS, -71.2% (active); in the test on SK-MEL-5 melanoma, -100% (active); in the test with UACC-62 melanoma, -64% (active). Moreover, the growth with SK-MEL-2 melanoma is -83.3% (active); with HL-60(TB) leukemia, -37.6% (active).

As for `COc1cc2cc(C(=O)N3C[C@@H](CCl)c4c3cc(OC(=O)N3CCN(C)[C@@H]5CSSC[C@H]53)c3ccccc43)[nH]c2c(OC)c1OC`, the growth in the test with NCI-H226 lung is -42.7% (active); in the test with NCI-H322M lung it was -12.4% (active); with HOP-62 NSCLC it was -19.1% (active); in the test on NCI-H460 lung, -68.9% (active); in the test on NCI-H522 lung, -68% (active); in the test on COLO 205 colon it was -59.2% (active). In addition, the growth is 1.52% (active) in the test on DU-145 prostate; 2.46% (active) in the test on SF-268 CNS; -43.2% (active) in the test on SF-295 CNS; -96% (active) in the test on SF-539 CNS; -46.3% (active) with UACC-257 melanoma; -76.2% (active) in the test on M14 melanoma. Moreover, the growth in the test with HCT-15 colon was -18.7% (active); with HT29 colon it was -50.7% (active); in the test with SNB-19 CNS, -15.4% (active); with U251 CNS, -14.6% (active); in the test with SK-MEL-5 melanoma, -100% (active); in the test on UACC-62 melanoma, -92.9% (active). For the same compound, the growth in the test with SK-MEL-2 melanoma is -91.8% (active); in the test on HL-60(TB) leukemia, -43.4% (active).

Turning to `CC[C@@]12CC(C(=O)OC)=C3Nc4cc5c(cc4[C@@]34CCN(C[C@H]3O[C@H]31)[C@@H]24)[C@@H]1[C@H](O5)[C@@H](O)[C@@]2(CC)CC(C(=O)OC)=C3Nc4cc(OC)ccc4[C@@]34CCN1[C@@H]24`, the growth in the test with NCI-H226 lung is -4.56% (active); in the test on NCI-H322M lung it was 25.1%; in the test with HOP-62 NSCLC, 21.5%; with NCI-H460 lung, 15.9%; in the test with NCI-H522 lung it was 2.96% (active); with COLO 205 colon, -59.1% (active). The growth in the test with DU-145 prostate is 50.7%; in the test on SF-268 CNS it was 38.5%; in the test with SF-295 CNS, 0.382% (active); in the test on SF-539 CNS, 21.7%; in the test with UACC-257 melanoma, 54.3%; with M14 melanoma, 28.7%. The growth in the test with HCT-15 colon was -38.1% (active); with HT29 colon, 10.7%; with SNB-19 CNS it was 21.3%; in the test with U251 CNS, 17.2%; in the test with SK-MEL-5 melanoma, -85.1% (active); with UACC-62 melanoma, 3% (active). Besides, the growth with SK-MEL-2 melanoma was -12% (active); with HL-60(TB) leukemia, -17% (active).

As for `C[C@H]1[C@H](OC(=O)CCC(=O)N(CCCc2cn(-c3ccc(CN4CCOCC4)cc3)nn2)CCNc2ccnc3cc(Cl)ccc23)O[C@@H]2OC3(C)CC[C@H]4[C@H](C)CC[C@@H]1[C@@]24OO3`, the growth with NCI-H226 lung was 54.1%; with NCI-H322M lung it was 20.9%; in the test on HOP-62 NSCLC it was 56.4%; in the test on NCI-H460 lung, 7.93% (active); in the test on NCI-H522 lung, -22.3% (active); in the test on COLO 205 colon, -30.1% (active). The growth in the test on DU-145 prostate is 49.7%; with SF-268 CNS, 50.1%; in the test with SF-295 CNS, -2.37% (active); in the test on SF-539 CNS, -73% (active); in the test on UACC-257 melanoma, -69.8% (active); in the test with M14 melanoma it was -66.3% (active). Moreover, the growth in the test with HCT-15 colon was 8.55% (active); with HT29 colon, -12.5% (active); in the test on SNB-19 CNS, 50.9%; in the test with U251 CNS, 13.3%; with SK-MEL-5 melanoma, -90% (active); with UACC-62 melanoma, 16.6%. The growth in the test with SK-MEL-2 melanoma was 44.2%; in the test on HL-60(TB) leukemia, -47% (active).

As for `C[C@H]1[C@@H](CC(=O)N[C@@H](Cc2coc3ccccc23)B(O)O)O[C@@H]2OC3(C)CC[C@H]4[C@H](C)CC[C@@H]1[C@@]24OO3`, the growth in the test on NCI-H226 lung was -28.1% (active); with NCI-H322M lung, 19.6%; with HOP-62 NSCLC, -17.3% (active); in the test with NCI-H460 lung, -28.2% (active); in the test with NCI-H522 lung it was -74.5% (active); in the test on COLO 205 colon it was -49.2% (active). The growth in the test with DU-145 prostate was 21.6%; in the test on SF-268 CNS, 20.4%; with SF-295 CNS, -88.8% (active); with SF-539 CNS it was -96.4% (active); in the test on UACC-257 melanoma it was -41% (active); in the test on M14 melanoma it was -44% (active). Also, the growth in the test with HCT-15 colon is -62.3% (active); in the test with HT29 colon, -57.6% (active); with SNB-19 CNS, 26%; in the test with U251 CNS it was -14.3% (active); in the test on SK-MEL-5 melanoma, -97.2% (active); in the test with UACC-62 melanoma, -90.8% (active). The values for the growth in the test on SK-MEL-2 melanoma and with HL-60(TB) leukemia were -53.6% (active) and -4.67% (active), respectively.
